Reference: PubChem BioAssay AID1851 (National Center for Advancing Translational Sciences (NCATS), 2009)
About 2,600 (16%) of roughly 16,000 compounds were called active. Not shown: some 20% with an inconclusive outcome. The list is a sample of the results. Unmarked numbers belong to inactive results. Calls follow the shape of the dose curve; as a rule, active = well fitted curve in the direction sought with a large enough effect; inconclusive = small, poorly fitted or top-dose-only effect, or effect the other way; inactive = no such curve, though single readings can be large or run the other way.

Molecular target: Cytochrome P450 2D6 (Homo sapiens) (UniProt P10635)
Experiment: Cytochrome panel assay with activity outcomes
Conditions: recombinant CYP, pro-luciferin dealkylation, luminescence, p450-cyp2d6; series mostly up to 57.1 µM
% is scaled to controls: 0 for no effect and ±100 for the full control effect.

Chain of Cytochrome P450 2D6 (Homo sapiens) (P10635 whole entry, looked up): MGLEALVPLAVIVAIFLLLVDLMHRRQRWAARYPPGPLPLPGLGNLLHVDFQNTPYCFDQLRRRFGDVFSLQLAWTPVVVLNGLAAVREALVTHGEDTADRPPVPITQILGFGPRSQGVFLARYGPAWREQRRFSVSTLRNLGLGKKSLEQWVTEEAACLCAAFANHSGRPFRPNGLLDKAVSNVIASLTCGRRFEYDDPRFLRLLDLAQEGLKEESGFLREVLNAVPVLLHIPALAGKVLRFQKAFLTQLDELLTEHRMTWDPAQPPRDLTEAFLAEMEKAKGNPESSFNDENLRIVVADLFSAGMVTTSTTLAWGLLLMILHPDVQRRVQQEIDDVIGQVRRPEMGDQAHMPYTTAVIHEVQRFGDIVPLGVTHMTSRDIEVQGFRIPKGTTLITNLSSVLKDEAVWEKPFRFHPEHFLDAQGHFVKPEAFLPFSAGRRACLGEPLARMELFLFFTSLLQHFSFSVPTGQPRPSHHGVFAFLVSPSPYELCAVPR

| SMILES | AC50 | activity, negative = inhibition |
| --- | --- | --- |
| OC[C@@H]1NC[C@@H](O)[C@H]1O | inactive |  |
| Clc1ccc(-c2ccnc(Oc3cc(Cl)ccc3Cl)n2)cc1 | inactive |  |
| CC(=C/c1ccccc1)/C=N/n1cnnc1 | inactive |  |
| CCCCNC(=O)CCC(=O)Nc1ccc2nc(N3CCOCC3)cc(C)c2c1 | inactive |  |
| CN(CCO)c1nc(N)c2c(N)nc3c(c2c1C#N)CC(=O)N3C1CCCC1 | inactive |  |
| FC(F)(F)c1ccccc1-c1ccc2ncnc(NCc3cccs3)c2c1 | 10 µM (active) |  |
| CCOc1ccc(C2=[N+]([O-])C(C)(C)N(O)C2(C)C)cc1 | inactive |  |
| Cc1ccc(S(=O)(=O)n2c3ccccc3c3nnc(C(=O)c4ccccc4)nc32)cc1 |  | -14.9% [at 11.4 µM] |
| Cc1ccc(C(=O)c2ccc(CC(=O)O)n2C)cc1 | inactive |  |
| CCOC(=O)c1c(C)[nH]c(C)c1C(=O)COC(=O)c1ccc(S(=O)(=O)N(CC)CC)cc1 | 28.2 µM (active) |  |
| CCOC(=O)c1cnn(-c2nc(-c3cccc(F)c3)cs2)c1C(F)(F)F | inactive |  |
| O=C(CSc1nc2ccccc2o1)NC(=O)NCc1ccccc1 | inactive |  |
| COc1ccccc1Cn1nnc2c(=O)[nH]c(C3CCN(C(=O)c4ccc(C)cc4)CC3)nc21 | inactive |  |
| O=C(CC1(O)CCCCC1)OC1CCCC1 |  | -5.94% [at 11.4 µM] |
| CCn1ccc(C(=O)NC2C(=O)N3C(C(=O)O)=C(C)CSC23)n1 (centres undefined) | inactive |  |
| O=S1(=O)C=C(SCc2cccc(Cl)c2)Nc2ccccc21 | 12.6 µM (active) |  |
| COc1cccc(Sc2cc(N3CCOCC3)nc(-c3ccccc3)n2)c1 | inactive |  |
| CN1CCCC1CCNC1C2CC3CC(C2)CC1C3 (centres undefined) | inactive |  |
| C/C(=N\NC(=O)c1ccc(Cl)cc1)c1cccc(NC(=O)C(C)C)c1 | inactive |  |
| Cc1ccc(NC(=O)c2ccc(CSc3nnc(-c4ccncc4)n3C)cc2)cc1 | inactive |  |
| S=C(NCc1ccco1)N1CCN(Cc2ccco2)CC1 | 7.94 µM (active) |  |
| Cc1ccc2c(c1)N(CC(=O)NCc1cccs1)C(=O)C(C)O2 (centres undefined) | 12.6 µM (active) |  |
| NC(N)=N/N=C(\c1ccc(Cl)cc1)C1CC1 |  | 1.81% [at 11.4 µM] |
| Cc1ccccc1Oc1ccc(-c2nc(N)nc(N)n2)cc1 | inactive |  |
| COc1cccc(-c2nccc(N(C)Cc3ccco3)n2)c1 | 1.26 µM (active) |  |
| Cc1ccc(C(=O)NCCNC(=O)CN2CCOCC2)cc1 | inactive |  |
| Cc1nn(C(C)C(=O)N2CCc3ccccc32)c(C)c1[N+](=O)[O-] (centres undefined) | inactive |  |
| O=C(Nc1cccc(-c2cnc3ccccc3n2)c1)c1ccc(Cl)cc1 | inactive |  |
| Cc1n[nH]c(=O)n1-c1cccc(C(F)(F)F)c1 | inactive |  |
